Most compounds without a hit are left out; they make up all but 19% or so of the library.
IL-1B inflam inh: qHTS for Inhibitors of Inflammasome Signaling: IL-1-beta AlphaLISA Primary Screen; THP-1 LPS/ATP IL-1B secretion, AlphaLISA, 16 h; stronger effect = lower value; hit rate 4.7% among 360,000; activity change, % at 57.5 µM; in the data active = activity change below about -50%; inconclusive = mostly about -30% to -49%
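THP-1 cells pretreated 1 hr with compounds (up to 57.5 uM final), then stimulated with LPS (250 ng/mL final) plus ATP (1.25 mM final); secreted IL-1B measured by AlphaLISA after 16 hr, decreased signal indicating inhibition.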
uPA generation: qHTS for Inhibitors of Cell Surface uPA Generation; cell surface uPA generation assay, qHTS; Potency, µM (highest dose often 38.3 µM), usual class: inhibitors; hit rate 0.31% among 330,000; AID 540303, 2011; active = well fitted inhibition curve with a large enough effect; inconclusive = small, poorly fitted or top-dose-only effect; inactive = no such curve, though single readings can be large or run the other way; tested in mouse RAW 264.7 cells; note: nearly all actives have a fitted effect of over 55% in size
DT40 TDP1 CPT: qHTS for Inhibitors of human tyrosyl-DNA phosphodiesterase 1 (TDP1): qHTS in cells in presence of CPT. chicken DT40 Tdp1-/-;hTDP1 cells + 20 nM CPT, ATP luminescence, 48 h. Potency, µM (series often up to 46.2 µM), actives largely listed as inhibitors. hit rate 12% among 420,000. AID 686979, 2013; note: nearly all actives have a fitted effect of over 55% in size
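Chicken DT40 Tdp1-/- cells stably complemented with human TDP1 were seeded at 400 cells/well in medium containing 20 nM camptothecin, exposed to pin-transferred compounds, and grown at 37 °C for at least 48 hr. Viability was read as ATP luminescence.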
DT40 TDP1 no CPT: qHTS for Inhibitors of human tyrosyl-DNA phosphodiesterase 1 (TDP1): qHTS in cells in absence of CPT; DT40 Tdp1-/- hTDP1 cells, no CPT, ATP luminescence, 48 h; Potency, µM (doses to about 46.2 µM), most hits filed as inhibitors; hit rate 15% among 420,000; AID 686978, 2013; note: nearly all actives have a fitted effect of over 55% in size
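Luminescent ATP content (CellTiter-Glo) served as the growth readout. Knockout chicken DT40 cells expressing human TDP1 were exposed to compounds without camptothecin for a minimum 48 hr at 37 °C.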
HT1080 IDH1KD tx: qHTS for induction of synthetic lethality in tumor cells producing 2HG: qHTS for the HT-1080-IDH1KD cell line. hit rate 2% among 360,000. AID 686971, 2013. Potency, µM (top dose mostly 46.1 µM), hits mostly cytotoxic. HT-1080 IDH1 knockdown viability, ATP luminescence, 48 h
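Knockdown cells (IDH1KD HT-1080) received compounds 2 h after plating at 750 cells/well and were kept 48 h at 37 °C in 5% FBS RPMI. A CellTiter-Glo luminescence read gave % activity for curve fitting.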
HT1080NT lethal: qHTS for induction of synthetic lethality in tumor cells producing 2HG: qHTS for the HT-1080-NT fibrosarcoma cell line; HT-1080-NT fibrosarcoma viability, CellTiter-Glo ATP luminescence, 48 h; Potency, µM (doses to about 46.1 µM), usual class: cytotoxic; hit rate 1.6% among 360,000; AID 686970, 2013;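 note: NT is the 2HG producing partner of a matched IDH1 knockdown line; nearly all actives have a fitted effect of over 55% in size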
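Viability of the 2HG-overproducing fibrosarcoma line after 48 hours of compound exposure at 37 degrees C was determined by luminescence with CellTiter-Glo, and concentration-effect curves were then fitted and categorized.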
Of the large screens only hits and unclear results are named; the others gave an inactive call. Unless noted, calls come from the whole dose curve; as a rule, active = well fitted curve in the direction sought with a large enough effect; inconclusive = small, poorly fitted or top-dose-only effect, or another doubt; inactive = no such curve, though single readings can be large; an effect the other way counts as inactive or inconclusive.

CCc1ccc(/C=c2\s/c(=C\C(=O)C(C)(C)C)[nH]c2=O)cc1	DT40 TDP1 CPT inconclusive, DT40 TDP1 no CPT 23µM, HT1080 IDH1KD tx inconclusive, HT1080NT lethal inconclusive
O=C(O)c1ccc(C(=O)Nc2ccc(F)cc2)cc1	none
COc1ccc(C(=O)C2CCCN(C(=O)c3csc(C(C)=O)c3)C2)c(C)c1 (centres undefined)	DT40 TDP1 CPT inconclusive
Cc1ccc(NC(=O)NCc2nc3ccccc3n2C)cc1	DT40 TDP1 CPT inconclusive, DT40 TDP1 no CPT 23µM
Cc1ccccc1C(=O)Nc1nnc(-c2ccco2)o1	DT40 TDP1 CPT 21µM, DT40 TDP1 no CPT 18µM
COc1ccc(-c2nnn(CC(=O)N(Cc3cccs3)C(C)C(=O)NC3CCCC3)n2)cc1OC (centres undefined)	DT40 TDP1 CPT 29µM, DT40 TDP1 no CPT inconclusive, HT1080 IDH1KD tx inconclusive (no result: uPA generation)
O=C(O)C1(O)CC(O)C(O)C(O)C1 (centres undefined)	none (no result: IL-1B inflam inh, uPA generation, HT1080 IDH1KD tx, HT1080NT lethal)
COc1ccc2oc(C(=O)N3CCN(C/C=C/c4ccccc4)CC3)c(C)c2c1	none
CC(C)n1c(=O)c2oc3ccccc3c2n(CC(=O)Nc2ccccc2Cl)c1=O	DT40 TDP1 no CPT inconclusive (no result: IL-1B inflam inh, uPA generation, HT1080 IDH1KD tx, HT1080NT lethal)
COc1cc(NC(=O)Cn2ccc3ccccc3c2=O)cc(OC)c1OC	none (no result: IL-1B inflam inh, uPA generation, HT1080 IDH1KD tx, HT1080NT lethal)
COc1cc(OC)cc(-n2c(=O)c3sccc3n(Cc3ccc(F)cc3)c2=O)c1	DT40 TDP1 no CPT inconclusive (no result: IL-1B inflam inh, uPA generation, HT1080 IDH1KD tx, HT1080NT lethal)
O=C(Nc1ccc(F)c(Cl)c1)c1cc(C2CCCCN2C(=O)c2ccc3c(c2)CCO3)on1 (centres undefined)	DT40 TDP1 CPT 16µM, DT40 TDP1 no CPT 21µM (no result: uPA generation)
O=C(CN1CCN(C(=O)C2COc3ccccc3O2)CC1)Nc1ccccc1 (centres undefined)	none
Cc1cc(=O)n(C)c2ccc(S(=O)(=O)N3CCOCC3)cc12	none
Cc1cccc(C)c1NC(=O)N1CCC(C(=O)c2ccc(F)cc2)CC1	none
CC(=O)c1cccc(NC(=O)Cc2cccs2)c1	none (no result: uPA generation)
COc1ccc(-c2csc(NC(=O)c3ccccc3C(=O)O)n2)cc1	none
CC1(C)CC(N2CCCC2)=CC(=[N+]2CCCCC2)C1	uPA generation inconclusive, DT40 TDP1 CPT 0.41µM, DT40 TDP1 no CPT 0.26µM, HT1080 IDH1KD tx inconclusive, HT1080NT lethal inconclusive
N#CC1=C(N)Oc2c(oc(CO)cc2=O)C1c1ccsc1 (centres undefined)	none
CCCCCn1c(C)c2c(OCC)cccc(=O)c2c1C	DT40 TDP1 CPT 23µM, DT40 TDP1 no CPT inconclusive
COc1cc(C(=O)NCCC(=O)NCc2cccs2)cc(OC)c1OC	none (no result: uPA generation)
CCOC(=O)c1[nH]c(C)c(CCC(=O)Nc2ccccc2C(=O)OC)c1C	DT40 TDP1 CPT 13µM, DT40 TDP1 no CPT 16µM (no result: IL-1B inflam inh, uPA generation, HT1080 IDH1KD tx, HT1080NT lethal)
COc1ccc(-c2c(C(C)=O)c(C)nc3sc4c(=N)n(N)cnc4c23)cc1	DT40 TDP1 CPT 26µM, DT40 TDP1 no CPT inconclusive
COc1ccccc1C(c1nnnn1Cc1ccccc1)N1CCN(C2CCCC2)CC1 (centres undefined)	DT40 TDP1 CPT inconclusive, DT40 TDP1 no CPT inconclusive
OC(CN1C2=NCCN2c2ccccc21)c1ccc2c(c1)OCO2 (centres undefined)	DT40 TDP1 CPT inconclusive, DT40 TDP1 no CPT 23µM, HT1080 IDH1KD tx inconclusive, HT1080NT lethal inconclusive
COc1ccc(C(=O)C2CCCN(S(=O)(=O)c3ccc(C(C)=O)cc3)C2)c(C)c1 (centres undefined)	IL-1B inflam inh inconclusive, DT40 TDP1 CPT 16µM, DT40 TDP1 no CPT 12µM
Cc1ccc(-c2csc(NC(=O)c3c(C)noc3C)n2)cc1	uPA generation inconclusive, DT40 TDP1 CPT inconclusive, DT40 TDP1 no CPT 9.2µM
CCCCCCOc1ccc(/C(C)=N/NC2=NCCN2)cc1	IL-1B inflam inh -56, uPA generation inconclusive, DT40 TDP1 CPT inconclusive, DT40 TDP1 no CPT inconclusive
CC1(C)CC(N2CCN(Cc3ccccc3)CC2)=CC(=[N+]2CCCCC2)C1	IL-1B inflam inh -51, DT40 TDP1 CPT 0.058µM, DT40 TDP1 no CPT 0.046µM, HT1080 IDH1KD tx inconclusive
Cc1noc(C)c1C(=O)N1CCC1(C)C(=O)NS(=O)(=O)c1cccs1 (centres undefined)	none (no result: uPA generation)
CCOC(=O)c1c(C)nc2sc(C(=O)Nc3ccc(C(C)=O)cc3)c(N)c2c1-c1ccc(OC)cc1	IL-1B inflam inh inconclusive, DT40 TDP1 CPT inconclusive, DT40 TDP1 no CPT inconclusive, HT1080 IDH1KD tx inconclusive, HT1080NT lethal inconclusive
O=C(CN1C(=O)COc2ccccc21)NCCCN1CCOCC1	none
CC(C)Nc1cc(C(C)(C)C)nc2c(-c3ccccc3)cnn12	IL-1B inflam inh -70, DT40 TDP1 no CPT inconclusive, HT1080 IDH1KD tx inconclusive, HT1080NT lethal inconclusive
COc1ccc(N2CCN(C(=O)C(=O)c3cc(OC)c4ccccc4c3)CC2)cc1	DT40 TDP1 CPT 23µM, DT40 TDP1 no CPT 21µM, HT1080 IDH1KD tx inconclusive (no result: uPA generation)
COc1cccc(CCNC(=O)C2CCCN(c3ncnc4c3nc3n4CCCCC3)C2)c1OC (centres undefined)	DT40 TDP1 no CPT inconclusive
CCc1nc2ccc(C(=O)N(CC)CCN(C)C)cn2c1N(CC)CCOC	none (no result: uPA generation)
CC(=O)c1cccc(NC(=O)NNC(=O)CCC(=O)Nc2ccc(C)c(C)c2)c1	none
Cc1ccc(NC(=S)N=Nc2c(O)n(C)c3ccc(S(=O)(=O)N4CCOCC4)cc23)cc1C	DT40 TDP1 CPT 2.1µM, DT40 TDP1 no CPT 3.7µM, HT1080 IDH1KD tx inconclusive
COc1ccc(-n2cc(-c3ccccc3)c3c(NCCCN4CCOCC4)ncnc32)cc1	DT40 TDP1 CPT inconclusive, DT40 TDP1 no CPT inconclusive, HT1080 IDH1KD tx 18.4µM, HT1080NT lethal 20.6µM
COc1ccc(-n2c(=O)c3sc4ccccc4c3n(CC(=O)Nc3ccccc3F)c2=O)cc1	none (no result: IL-1B inflam inh, uPA generation, HT1080 IDH1KD tx, HT1080NT lethal)
CCn1nc(C)cc1C(=O)NC1CCCc2c1cnn2-c1cc(F)cc(F)c1 (centres undefined)	uPA generation inconclusive, DT40 TDP1 CPT inconclusive, DT40 TDP1 no CPT 18µM
CCCCC(C(=O)NC1CCCC1)N(Cc1ccco1)C(=O)Cn1nnc(-c2ccc(F)cc2)n1 (centres undefined)	IL-1B inflam inh inconclusive, DT40 TDP1 CPT 23µM, DT40 TDP1 no CPT 23µM
CS(=O)(=O)NCC(c1ccco1)N1CCN(c2ccc(F)cc2)CC1 (centres undefined)	none
COc1ccc(C(C)(NC(C)=O)c2nc(-c3cccc(C#N)c3)cs2)cc1 (centres undefined)	DT40 TDP1 CPT 14.6µM, DT40 TDP1 no CPT 16.4µM (no result: uPA generation)
O=C(CNC(=O)Cc1ccccc1)NCC(=O)OCC(=O)c1cccc2ccccc12	DT40 TDP1 CPT inconclusive, DT40 TDP1 no CPT 18µM
